# Source: PubChem BioAssay
# Pol beta inh: qHTS Assay for Inhibitors of DNA Polymerase Beta; Pol beta primer extension/strand displacement, fluorescence kinetic; Potency, µM (titrated, usually from 114 µM), inactives show at the top dose activity change, negative = inhibition, actives largely listed as inhibitors; 340,000 tested, 1.3% active; further: potency means the concentration at half of the fitted maximal effect; on the % scale 0 is the no-effect control and ±100 the full control effect
#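 Reaction started by 50 nM substrate onto compound-treated Pol beta (10 nM, 15 min preincubation, room temperature); plates read at 0 min and 10 min. Normalized concentration-effect data fitted by four-parameter Hill equation.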
# PI5P4K alpha inh: qHTS for Inhibitors of phosphatidylinositol 5-phosphate 4-kinase (PI5P4K) | max response, % | AID 652105, 2013 | PI5P4Kalpha enzyme, ADP-Glo luminescence, 60 min; active compounds read low | Phosphatidylinositol 5-phosphate 4-kinase type-2 alpha (Homo sapiens), P48426 | 330,000 tested, 1.2% active; active means max response of -50% or lower; inconclusive means between -30% and -50%; inactive means -30% or higher; further: value at the top dose of about 77 µM; on the % scale 0 is the no-effect control and ±100 the full control effect
#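 ADP-Glo luminescence end-point read after a 60 min room-temperature kinase reaction of PI5P4Kalpha plus substrate, initiated with ATP at 5 microM final. Buffer: 0.038 M HEPES pH 7.4, EGTA, 0.1% CHAPS, 5% DMSO.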
# POLI inh: qHTS for Inhibitors of Polymerase Iota. AID 588590, 2011. Potency, µM (top dose mostly 115 µM), for the others: top-dose activity, negative = inhibition, hits mostly inhibitors. 390,000 tested, 1% active. Pol iota fluorescent replication assay, 10 min. DNA polymerase iota (Homo sapiens), Q9UNA4; further: potency means the concentration at half of the fitted maximal effect
# Target sequence (Q9UNA4 whole entry, looked up): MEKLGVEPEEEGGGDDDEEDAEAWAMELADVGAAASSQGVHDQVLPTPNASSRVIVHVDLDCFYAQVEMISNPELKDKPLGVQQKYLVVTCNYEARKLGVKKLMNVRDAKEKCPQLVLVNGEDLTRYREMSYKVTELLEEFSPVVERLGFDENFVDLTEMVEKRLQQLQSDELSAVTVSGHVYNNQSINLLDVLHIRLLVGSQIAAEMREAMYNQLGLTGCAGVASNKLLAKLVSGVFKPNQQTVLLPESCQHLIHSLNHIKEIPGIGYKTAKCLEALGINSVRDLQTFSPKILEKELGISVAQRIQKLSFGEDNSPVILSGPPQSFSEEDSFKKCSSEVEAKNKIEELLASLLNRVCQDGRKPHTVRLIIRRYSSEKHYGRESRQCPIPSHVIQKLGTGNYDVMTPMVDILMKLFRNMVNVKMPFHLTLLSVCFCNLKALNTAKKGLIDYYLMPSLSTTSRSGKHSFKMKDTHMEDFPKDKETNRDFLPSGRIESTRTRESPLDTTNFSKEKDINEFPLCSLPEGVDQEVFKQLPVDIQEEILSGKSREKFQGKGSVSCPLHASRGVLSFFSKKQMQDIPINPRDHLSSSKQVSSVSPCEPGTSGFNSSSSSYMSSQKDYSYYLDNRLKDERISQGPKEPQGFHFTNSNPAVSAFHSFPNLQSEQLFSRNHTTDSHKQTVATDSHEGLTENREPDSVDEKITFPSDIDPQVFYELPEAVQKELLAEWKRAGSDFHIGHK
#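 Fluorescent replication assay read twice, at 0 min and 10 min after adding 50 nM (final) substrate. Enzyme (10 nM) and compounds were first incubated 15 min at room temperature; enzyme-free buffer wells were negative controls.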
# Pol kappa inh: qHTS for Inhibitors of Polymerase Kappa | purified Pol kappa, fluorescent DNA synthesis assay, 10 min | Potency, µM (doses to about 107 µM), for inactives: at the top dose activity, negative = inhibition, actives largely listed as inhibitors | 400,000 tested, 0.53% active | DNA polymerase kappa (Homo sapiens), Q9UBT6; further: potency means the concentration at half of the fitted maximal effect; on the % scale 0 is the no-effect control and ±100 the full control effect
#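 Enzyme at 10 nM met test compounds for 15 min at room temperature. Substrate addition (50 nM final) began the reaction, which was monitored by fluorescence at 0 and 10 min.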
# Pol eta inh: qHTS for Inhibitors of Polymerase Eta; recombinant Pol eta, fluorescent DNA replication assay; Potency, µM (series often up to 114 µM), inactives show top-dose activity change, negative = inhibition, actives largely listed as inhibitors; 390,000 tested, 1.2% active; further: potency means the concentration at half of the fitted maximal effect; on the % scale 0 is the no-effect control and ±100 the full control effect
#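 Fluorescent replication assay: 50 nM final substrate added after a 15 min room-temperature compound preincubation with 10 nM enzyme. Signal taken at 0 min and again at 10 min.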
# WRN helicase inh: qHTS for Inhibitors of WRN Helicase. 360,000 tested, 0.46% active. WRN helicase unwinding, fluorescent forked duplex, kinetic. Potency, µM (highest dose often 114 µM), without a hit: at the top dose activity change, negative = inhibition, most hits filed as inhibitors. Bifunctional 3'-5' exonuclease/ATP-dependent helicase WRN (Homo sapiens), Q14191; further: potency means the concentration at half of the fitted maximal effect; on the % scale 0 is the no-effect control and ±100 the full control effect; nearly all actives have a fitted effect of over 55% in size
#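 Primary qHTS, 1536-well format. 20 nM WRN + compound, 15 min RT; start with 100 nM forked fluorophore/quencher duplex, 2 mM ATP (final); kinetic read ex 525/em 598 nm.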
# * = called active by the depositor; ? = inconclusive; / = not tested or not shown; ! = a repeat was not active; [ ] = remark or other dose. The list is not random: actives were taken first. Their share in the collection is about 2.8%. Unless noted, the call rests on the fitted dose curve; in most records, active means well fitted curve in the direction sought with a large enough effect; inconclusive means small, poorly fitted or top-dose-only effect, or another doubt; inactive means no such curve, though single readings can be large; an effect the other way counts as inactive or inconclusive.
SMILES,Pol beta inh,PI5P4K alpha inh,POLI inh,Pol kappa inh,Pol eta inh,WRN helicase inh
Cc1c2cnn(-c3ccccc3)c(=O)c2c(C)n1CC(=O)N1CCN(c2ccc(F)cc2)CC1,31.1%,/,20.5%,-4.4%,-8.5%,/
Cc1ccc(N2CC(C(=O)Nc3ccc(S(=O)(=O)Nc4nccs4)cc3)CC2=O)cc1C (stereo not given),22.9%,-3.1,22.4%,-16.9%,-5.1%,-5.8%
Fc1ccccc1Nc1n[nH]c(=S)s1,26.9%,-74.0*,15.2%,-8.5%,8.4%,-15.9%
Cc1cccc(N=C2NC(=O)/C(=C/c3cccnc3)S2)c1C,2.7%,-22.0,?,3.0%,-2.1%,-8.6%
CCSS(=O)(=O)c1cccc2cccnc12,1.5%,-83.6*,-2.0%,-6.0%,0.1%,31.6µM*
O=C(c1cc2ncc(Br)cn2n1)N1CCN(C(=O)c2ccco2)CC1,?,1.8,?,-13.8%,12.6µM*,?
CCCCN(CCCC)CCNC(=O)Cn1nc(CC)n2c(cc3sc(C)cc32)c1=O,45.1%,/,25.1µM*,-6.3%,-10.4%,/
O=C1C=C(C2OC(CO)C(O)C2O)C(=O)N1 (stereo not given),/,-53.7*,8.5%,10.0%,-3.3%,-4.6%
COCCCNC(=O)Cn1cnc2sc(C)c(S(=O)(=O)N3CCC(C)CC3)c2c1=O,-18.2%,/,-13.7%,-31.0%,0.0%,/
Cc1ccc(N2CC(NC(=O)c3cc4ccccc4o3)CC2=O)cc1 (stereo not given),-21.6%,/,0.3%,-3.3%[60.1 µM],-8.9%,/
Cc1cccc(C)c1NC(=O)CCS(=O)(=O)c1ccc2c(c1)CC(C)N2C(=O)C1CC1 (stereo not given),22.3%,/,31.5%,-23.4%,-6.1%,/
Cc1ccc(C(=O)CSc2nnc(-c3ccco3)n2Cc2ccccc2)cc1,-11.0%,-50.7*,?,-11.0%,-9.2%,?
CC(C)c1ccc(S(=O)(=O)/N=C2/C=CC(=O)c3ccccc32)cc1,2.5%,/,/,/,/,/
COc1ccc(C(=O)NCCn2cc(SCc3cc(C)ccc3C)c3ccccc32)cc1,2.5%,/,89.1µM*,-9.4%,-4.7%,/
CC(=O)C1=C(OC(=O)C(C)C)c2ccccc2S(=O)(=O)N1Cc1ccccc1,14.8%,/,-1.8%,-1.7%,-14.7%,/
CC(C)[C@H](NS(=O)(=O)c1cccc(Cl)c1)C(=O)OCC(=O)NC(=O)CN1CCCC1=O,/,-5.6,50.1µM*,?,22.4µM*,-9.2%
CCN1CCCC1CNCc1cccc(OC)c1OCc1ccccc1F (stereo not given),1.6%,/,89.1µM*,-1.9%,-0.8%,-0.5%[57.1 µM]
CS(=O)(=O)N1Cc2ccccc2CC1C(=O)OCC(=O)Nc1ccc2ccccc2c1 (stereo not given),3.16µM*,/,?,?,?,-34.5%
O=C(O)C1Cc2ccccc2CN1S(=O)(=O)c1ccc2ccccc2c1 (stereo not given),-25.4%,-13.6,?,-22.7%,5.62µM*,-1.6%[11.6 µM]
O=C(CN1CCN(c2ccccc2F)CC1)NC(=O)NCc1ccco1,31.6µM*,-18.0,?,?,-10.8%,-5.6%
CCOc1cc(/C=C2\C(=N)N3N=C(N4CCCCC4)SC3=NC2=O)ccc1OC(=O)c1ccco1,?,-25.4,?,-28.3%,?,-17.2%
COc1ccc(N2C(=O)C(CC(N)=O)N(NC(=O)CCc3ccccc3)C2=O)cc1 (stereo not given),22.4µM*,2.8,15.2%,6.0%,-10.5%,4.2%
CCCC(=O)Nc1sc(C)c(C)c1C#N,-11.4%,2.1,78.4%,3.8%,-18.9%,-7.4%
Cc1ccc(S(=O)(=O)N2Cc3ccccc3CC2C(=O)Nc2ccc3c(c2)OCO3)cc1 (stereo not given),22.4µM*,-50.5*,?,50.1µM*,10µM*,-36.0%
CC[C@@H]1[C@H]2CCCC(=O)N3CC[C@@H](C[C@@H]1OC(=O)Nc1ccc4c(c1)OCO4)[C@@H]23,/,/,25.5%,-27.0%,/,/
SMILES,Pol beta inh,PI5P4K alpha inh,POLI inh,Pol kappa inh,Pol eta inh,WRN helicase inh
CCOc1ccc(C(=O)Nc2ccc(C(=O)OCc3cc(=O)n4c(C)csc4n3)cc2)cc1,17.8µM*,/,?,-6.2%[60.1 µM],-16.9%,/
Cc1cc(SCC(=O)Nc2ccc(F)cc2F)nc(=O)[nH]1,15.8µM*,/,?,-12.2%[60.1 µM],?,/
O=C(N/N=C/c1cccnc1)c1cc(-c2ccccc2OCc2ccccc2)n[nH]1,79.4µM*,-12.7,51.3%,-31.0%,2.5%,-28.6%
O=C(COc1ccccc1C(=O)Nc1ccccc1)NC1CCCCC1,/,/,8.2%,5.2%,/,/
COc1cc(Cl)c(NC(=O)c2cc3ccccn3n2)c(OC)c1,?,/,?,-5.2%,1.2%,/
CCOC(=O)Cc1[nH]nc2c1C(C1C=CCCC1)C(C#N)=C(N)O2 (stereo not given),?,-51.3*,?,-5.1%,?,-18.2%
COc1cc(/C=C2\C(=N)N3N=C(S(C)(=O)=O)SC3=NC2=O)ccc1OC(=O)c1ccco1,-12.5%,?,20µM*,-40.7%,22.4µM*,-20.1%
C=Cc1ccc(Cn2c(C(=O)O)c(CNCCc3ccccc3)c3ccc(C)cc32)cc1,-4.6%,/,12.8%,-1.2%,-19.9%,/
O=C1C=C(c2ccc(-c3ccccc3)cc2)C[C@@H](c2ccc3c(c2)OCO3)C1,/,3.3,16.1%,-0.2%,-6.0%,-0.8%
CC(/C=N/n1c(-c2ccccc2)n[nH]c1=S)=C\c1ccco1,?,/,-13.8%,-5.4%,?,-13.7%[57.1 µM]
CC(NC(=O)/C(C#N)=C/c1ccc(OCC(=O)O)cc1)c1ccccc1 (stereo not given),-13.2%,-1.7,?,-17.1%,17.8µM*,-3.8%
Cc1[nH]n(-c2ccccc2)c(=O)c1C(C[N+](=O)[O-])c1ccc(F)cc1 (stereo not given),0.5%,-6.4,2.24µM*,-5.6%,-20.0%,?
COc1cc(Cl)c(C)cc1NC(=O)c1cc2c(s1)-c1c(C)cccc1OC2,2.7%,/,2.2%,-8.9%,-7.3%,/
Cn1cc(/C=C/c2ccnc3ccccc23)c2ccccc21,/,/,-5.2%,-5.7%,/,/
COc1ccc(NC(=O)CSc2nc(-c3ccco3)nc3cc(=O)[nH]n23)cc1,25.1µM*,/,79.4µM*,?,?,/
CCC1CCCCN1S(=O)(=O)c1ccc2[nH]c(=O)ccc2c1 (stereo not given),35.5µM*,?,?,-24.1%,50.1µM*,-10.7%[11.6 µM]
O=C(C=Cc1ccco1)c1ccc([N+](=O)[O-])cc1,/,-13.0,46.2%,-20.4%,-17.8%,7.5%
Cc1oc(-c2ccccc2Cl)nc1CS(=O)CC(=O)NCc1ccc(Cl)cc1 (stereo not given),-6.8%,5.4,79.4µM*!,-7.0%,-5.6%,-4.9%
COc1ccc(CNC(=O)c2ccc3c(c2)nc2n3CCCCC2)c(OC)c1,23.4%,/,-4.6%,-11.0%[60.1 µM],-1.3%,/
COc1cccc(NC(=O)CN(C)C(=O)c2cc3c(s2)CCC(C)C3)c1 (stereo not given),/,5.4,13.5%,-3.2%,-1.3%,-7.1%
